The panel holds about 79,000 compounds, 15% with a hit somewhere; the sample as a whole holds those more often. Calls of active or inactive are those of the source. Cut-off read from the data, not from the text of the source: active = growth inhibition above about 70%; inactive = the rest.
Experiments:
[1] = NCI Yeast Anticancer Drug Screen. Data for the rad50 strain (AID 155);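 note: 0% = growth of vehicle-only cultures of the same strain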; conditions: S. cerevisiae rad50 strain growth inhibition; at 50.0 µM; hits give high values
How it was run: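 Growth of the mutant yeast was measured after compound exposure and referenced to vehicle-treated cultures.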

[2] = NCI Yeast Anticancer Drug Screen. Data for the mec2-1 strain (AID 157); conditions: S. cerevisiae mec2-1 strain, at 50.0 µM, hits give high values
How it was run: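 Compounds were applied to mec2-1 yeast cells. Their growth was then compared with that of vehicle-treated cultures to give growth inhibition.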

[3] = NCI Yeast Anticancer Drug Screen. Data for the sgs1 mgt1 strain (AID 161);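 note: 0% = growth of cultures given vehicle only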; conditions: S. cerevisiae sgs1 mgt1 strain, at 50.0 µM, hits give high values
How it was run: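 Growth of a repair-deficient yeast mutant was monitored after compound treatment and expressed as inhibition relative to vehicle-treated cultures.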

[4] = NCI Yeast Anticancer Drug Screen. Data for the cln2 rad14 strain (AID 165);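 note: 0% = growth equal to vehicle treated cultures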; conditions: S. cerevisiae cln2 rad14 strain, at 50.0 µM, hits give high values
How it was run: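 Strain: cln2 rad14 yeast, altered in cell cycle control and DNA damage repair. Read-out: growth inhibition vs vehicle.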

[5] = NCI Yeast Anticancer Drug Screen. Data for the bub3 strain (AID 167); conditions: S. cerevisiae bub3 mutant strain, at 50.0 µM, hits give high values
How it was run: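 Whole-cell yeast assay. The mutant strain was incubated with compounds, and growth inhibition was determined by comparison with vehicle-treated cells.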

[6] = NCI Yeast Anticancer Drug Screen. Data for the mlh1 rad18 strain (AID 175); conditions: S. cerevisiae mlh1 rad18 strain growth inhibition; at 50.0 µM; hits give high values
How it was run: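 A repair-deficient yeast strain is exposed to test compound, and growth is scored relative to vehicle-treated controls.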

Measured: growth inhibition

CCC/C=C(\C)C(C)(C#N)C(=O)OCC (configuration not stated)
inactive: [1] 3.1% | [2] -8.45% | [3] 10.8% | [4] -1.35% | [5] -17.7% | [6] -29.9%

FC(F)(F)c1ccc2c(c1)N(CCCN1CCN(C3CC3)CC1)c1ccccc1S2
active: [1] 99.3% | [2] 99.3% | [3] 99.7% | [4] 99% | [5] 99% | [6] 99.5%

COc1ccc(Oc2c(I)cc(CC(NC(C)=O)C(=O)O)cc2I)cc1 (configuration not stated)
inactive: [1] 43.1% | [2] 40.5% | [3] 38.7% | [4] 51.5% | [5] 37.4% | [6] 49.7%

CCCC1(c2ccccc2)NC(=O)NC1=O (configuration not stated)
inactive: [1] 5.75% | [2] 0.3% | [3] -6.1% | [4] -81.1% | [5] 7.95% | [6] -13.7%

CCc1ccc(/C(C#N)=C/C=C/c2ccccc2)cc1
inactive: [1] 8.9% | [2] -12.2% | [3] 20.6% | [4] -2.9% | [5] 38% | [6] 14.7%

Cc1cc(C)c(N)c(S(=O)(=O)O)c1
inactive: [1] -0.7% | [2] -6.45% | [3] -24.1% | [4] -63% | [5] 11.2% | [6] -13.7%

O=C(O)/C=C/c1ccc2c(c1)CCC2
inactive: [1] 28.6% | [2] 18.1% | [3] 48.4% | [4] 23.8% | [5] 50.6% | [6] 42.2%

Cc1cc(C(C)(C)C)cc(C)c1Br
inactive: [1] -1.85% | [2] -0.85% | [3] -9.25% | [4] -15.3% | [5] 0.15% | [6] -1.65%

COC(=O)/C=C1\Sc2cc(F)ccc2NC1=O
inactive: [1] -12.9% | [2] 2.45% | [3] 13.9% | [4] -44.2% | [5] -8.5% | [6] -6.55%

COc1cc2cc(c1Cl)N(C)C(=O)C[C@H](OC(=O)[C@H](C)N(C)C(C)=O)[C@]1(C)O[C@H]1[C@H](C)[C@@H]1C[C@@](O)(NC(=O)O1)[C@H](OC)C=C/C=C(\C)C2
inactive: [1] 12.1% | [2] -11.4% | [3] 6.55% | [4] 14.1% | [5] 5.9% | [6] 25.3%

COc1cc(C(N)=O)cc(OC)c1OC
inactive: [1] 2.9% | [2] -9.5% | [3] -0.35% | [4] 4.9% | [5] 4.95% | [6] -2.65%

C/C(O)=C(\C=N\C(N)=S)C(=O)Nc1ccccc1
inactive: [1] -4.6% | [2] -8.1% | [3] -23.9% | [4] -0.55% | [5] -2.45% | [6] 3.7%

O=C1c2ccccc2C(=O)c2c1ccc(C(=O)O)c2[N+](=O)[O-]
inactive: [1] 29.4% | [2] 16.6% | [3] 32.2% | [4] 31.8% | [5] 19.7% | [6] 28%

O=C(O)C(O)c1ccccc1 (configuration not stated)
inactive: [1] 20.2% | [2] -7.65% | [3] -5.7% | [4] -48% | [5] 11.3% | [6] 10.7%

NC(CSC(c1ccccc1)(c1ccccc1)c1ccccc1)C(=O)O (configuration not stated)
inactive: [1] 1.4% | [2] -18.8% | [3] -28.9% | [4] 20.8% | [5] -8.25% | [6] -42.2%

COc1ccc2c(NCCCCCCCCNc3c4ccccc4nc4cc(OC)ccc34)c3ccccc3nc2c1
active: [1] 90.8% | [2] 91.4% | [3] 91.8% | [4] 89.3% | [5] 90.8% | [6] 88.3%

Cc1ccc(S(=O)(=O)O)c(C)c1
inactive: [1] 19.3% | [2] -4.35% | [3] 14.4% | [4] 19.9% | [5] -0.9% | [6] 23.8%

COCCCNC(=O)c1nnn2c1nc(N)c1cc(Cl)ccc12
inactive: [1] -2.65% | [2] 2.75% | [3] 25.6% | [4] 3.2% | [5] 23.6% | [6] 10.6%

S=c1[nH]ccn1-c1ccccc1Cl
inactive: [1] -17.8% | [2] -17.2% | [3] -17.6% | [4] -29.1% | [5] -10.4% | [6] -2.1%

CC(C(=O)O)(C1CCCCC1)C1(O)CCCCC1 (configuration not stated)
inactive: [1] 29.8% | [2] 45.5% | [3] 39.9% | [4] 59.5% | [5] 62.5% | [6] 29.5%

COC(=O)CCCCC1=CCC2C(=O)C=C(O)C2C1 (configuration not stated)
inactive: [1] -13.3% | [2] 13.1% | [3] -11.2% | [4] -2.5% | [5] -6.6% | [6] -18.8%

O=C(/C=C/C(=O)c1ccccc1)c1ccccc1
inactive: [1] 41.8% | [2] 16.4% | [3] 28.1% | [4] -31.4% | [5] 36% | [6] 51.1%

COc1cc(/C=N\Nc2ccccc2)ccc1OC(=O)c1ccccc1
inactive: [1] 25.1% | [2] 8.95% | [3] 41.4% | [4] 23.9% | [5] 11.8% | [6] 17.6%

O=C(O)c1ccccc1NCc1ccco1
inactive: [1] -14.7% | [2] -40.9% | [3] 14% | [4] 7.85% | [5] -19.6% | [6] -5.7%

Oc1ccc2c(c1)OCC1(O)Cc3cc(O)c(O)cc3C21 (configuration not stated)
inactive: [1] 3.9% | [2] -2.4% | [3] 10.3% | [4] 3.6% | [5] 9.75% | [6] -3.8%

CCn1c(=O)n(C)c2c(=O)n(C)c(=O)n(C)c21
inactive: [1] 21.6% | [2] -3.8% | [3] -13.3% | [4] 1% | [5] 1.4% | [6] 2.2%

CO[C@H]1C[C@@H]2CC[C@@H](C)[C@@](O)(O2)C(=O)C(=O)N2CCCC[C@H]2C(=O)O[C@H]([C@H](C)C[C@@H]2CC[C@@H](O)[C@H](OC)C2)CC(=O)[C@H](C)C=C(C)[C@@H](O)[C@@H](OC)C(=O)[C@H](C)C[C@H](C)/C=C/C=C/C=C1C
active: [1] 88.8% | [2] 91.2% | [3] 89.8% | [4] 85.2% | [5] 89.1% | [6] 89.4%

COc1cc2cc(OC(C)=O)c3cc4c(cc3c2c(OC)c1OC)OCO4
inactive: [1] -18.4% | [2] -10.8% | [3] -16.3% | [4] -5.2% | [5] -21.9% | [6] -25.1%

Oc1ccc(O)cc1
inactive: [1] 20.6% | [2] 15% | [3] -0.45% | [4] -22.6% | [5] -0.85% | [6] 40.3%

O=[N+]([O-])c1cccc(C(F)(F)F)c1
inactive: [1] -3.9% | [2] -12.1% | [3] -9.1% | [4] -23.9% | [5] 34.3% | [6] -9.85%

O=C1OC[C@H]2[C@H](c3ccc(O)c(O)c3)c3cc(O)c(O)cc3C[C@H]12
inactive: [1] 24.9% | [2] -2.45% | [3] 23.9% | [4] 15.8% | [5] 23.7% | [6] 10.9%

COC(=O)/C=C\C(=O)OC
inactive: [1] 16.1% | [2] 6.85% | [3] -15.1% | [4] -5.65% | [5] -10.3% | [6] 14.7%

From PubChem BioAssay (NCI)
